In PubChem BioAssay AID1159580 (chemical genetic matrix, 2015):
Screen size: about 5,500 compounds; about 2,000 (36%) were called active. About 18% were inconclusive and are not listed. No stated cut-off is given here; in the data, active means normalized growth mostly below about 0.91 (no sharp cut-off); inconclusive means no clear call, values can overlap the other calls; inactive means mostly above about 0.92. Some of the results follow.

Test: chemical genetic growth profiling, strain panel (AID 1159580);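 further: tested at 20 µM; growth read once vehicle control cultures reached saturation at 30 °C; 1 = growth at the plate median or of vehicle wells; lower values mean less growth of the strain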
Details: growth OD
[1] = S. cerevisiae deletion strains, locus YAL040C, strain CLN3, active compounds read low
[2] = S. cerevisiae deletion strains, locus YCL061C, strain MRC1 (second series), active compounds read low
[3] = S. cerevisiae deletion strains, locus YDR150W, strain NUM1, active compounds read low
[4] = S. cerevisiae deletion strains, locus YDR363W, strain ESC2, active compounds read low
[5] = S. cerevisiae deletion strains, locus YER002W, strain NOP16, active compounds read low
[6] = S. cerevisiae deletion strains, locus YGR229C, strain SMI1, active compounds read low
[7] = S. cerevisiae deletion strains, locus YJR075W, strain HOC1, active compounds read low
[8] = S. cerevisiae deletion strains, locus YMR263W, strain SAP30, active compounds read low
[9] = S. cerevisiae deletion strains, locus YMR307W, strain GAS1, active compounds read low
[10] = S. cerevisiae deletion strains, locus YNL153C, strain GIM3, active compounds read low
[11] = S. cerevisiae deletion strains, locus YNL175C, strain NOP13, active compounds read low
[12] = S. cerevisiae deletion strains, locus YNL197C, strain WHI3, active compounds read low
[13] = S. cerevisiae deletion strains, locus YNL224C, strain SQS1, active compounds read low
[14] = S. cerevisiae deletion strains, locus YNL322C, strain KRE1, active compounds read low
[15] = S. cerevisiae deletion strains, locus YOR083W, strain WHI5 (second series), active compounds read low
[16] = S. cerevisiae deletion strains, locus YAL013W, strain DEP1, active compounds read low
[17] = S. cerevisiae deletion strains, locus YBR229C, strain ROT2, active compounds read low
[18] = S. cerevisiae deletion strains, locus YDL101C, strain DUN1, active compounds read low
[19] = S. cerevisiae deletion strains, locus YDL134C, strain PPH21, active compounds read low
[20] = S. cerevisiae deletion strains, locus YEL061C, strain CIN8, active compounds read low
[21] = S. cerevisiae deletion strains, locus YGR078C, strain PAC10, active compounds read low
[22] = S. cerevisiae deletion strains, locus YHR030C, strain SLT2, active compounds read low
[23] = S. cerevisiae deletion strains, locus YHR087W, strain rtc3, active compounds read low
[24] = S. cerevisiae deletion strains, locus YJR043C, strain POL32, active compounds read low
[25] = S. cerevisiae deletion strains, locus YLR039C, strain RIC1, active compounds read low
[26] = S. cerevisiae deletion strains, locus YLR058C, strain SHM2 (second series), active compounds read low
[27] = S. cerevisiae deletion strains, locus YLR085C, strain ARP6, active compounds read low
[28] = S. cerevisiae deletion strains, locus YLR262C, strain YPT6, active compounds read low
[29] = S. cerevisiae deletion strains, locus YML094W, strain GIM5, active compounds read low
[30] = S. cerevisiae deletion strains, locus YMR219W, strain ESC1, active compounds read low
[31] = S. cerevisiae deletion strains, locus YNL298W, strain CLA4 (second series), active compounds read low
[32] = S. cerevisiae deletion strains, locus YNR030W, strain Alg12, active compounds read low
[33] = S. cerevisiae deletion strains, locus YOL006C, strain TOP1, active compounds read low
[34] = S. cerevisiae deletion strains, locus YPL055C, strain LGE1, active compounds read low
[35] = S. cerevisiae deletion strains, locus YPL241C, strain CIN2, active compounds read low
[36] = S. cerevisiae deletion strains, locus YPR135W, strain CTF4, active compounds read low

Measured: normalized growth

O=C(c1ccc2c(c1)OCCO2)N1CCCCC1
inactive: [1] 0.989 | [2] 0.991 | [3] 1.01 | [4] 1.06 | [5] 0.986 | [6] 1.01 | [7] 1.03 | [8] 1 | [9] 1.01 | [10] 0.98 | [11] 0.992 | [12] 0.976 | [13] 1 | [14] 1.02 | [15] 0.993

O=C(CCN1CCOCC1)c1ccc2c(c1)OCCO2
active: [19] 0.836 | [20] 0.694 | [22] 0.51 | [25] 0.637 | [27] 0.259 | [28] 0.703 | [29] 0.802 | [32] 0.787 | [33] 0.708 | [35] 0.769
inactive: [16] 0.979 | [17] 0.982 | S. cerevisiae deletion strains, locus YCL061C, strain MRC1, active compounds read low 1.01 | [18] 1.01 | [3] 1.01 | [21] 0.987 | [23] 0.988 | [24] 0.996 | [7] 1.01 | [26] 0.989 | [30] 0.99 | [8] 1 | [10] 1.03 | [31] 0.852 | [14] 0.968 | [34] 0.982 | [36] 0.737

O=C(OCCN1CCOCC1)C1(c2ccccc2)CCCCC1
inactive: [16] 1.07 | [1] 1.01 | [2] 1 | [3] 1.01 | [4] 1 | [5] 1.01 | [11] 1.01 | [12] 0.999 | [13] 0.996 | [14] 1.01 | [15] 1 | [34] 1.02 | [35] 0.999

CCNS(=O)(=O)c1cc(Cl)sc1Cl
inactive: [16] 0.992 | [17] 1.02 | [18] 0.99 | [19] 1.01 | [3] 0.947 | [20] 0.995 | [21] 1 | [6] 0.994 | [22] 1.05 | [23] 1 | [24] 1.01 | [7] 1.01 | S. cerevisiae deletion strains, locus YKL190W, strain CNB1, active compounds read low 1 | [25] 0.989 | [26] 1.04 | [27] 0.983 | [28] 0.985 | [29] 1.01 | [30] 0.994 | [8] 1.01 | [9] 0.976 | [10] 1.01 | [31] 1.05 | [14] 0.992 | [32] 1.01 | [33] 1.02 | [34] 1.12 | [35] 1.01 | [36] 1.13 | S. cerevisiae strains, strain wild type, active compounds read low 0.998
